Consider 39 molecules from PubChem BioAssay (NCATS).

Inconclusive results are not listed. Active and inactive are the calls of the source. Calls follow the shape of the full dose curve.
Potency is read from the fitted curve at half-maximal effect.

The nature of the assay: Primary qHTS to identify inhibitors of SARS-CoV-2 cell entry (AID 1645846). Also: nearly all actives have a fitted effect of over 45% in size. The conditions noted are these: SARS-CoV-2 pseudovirus cell entry assay, luminescence; activity change, negative = inhibition: at 57.1 µM (top of the series) unless noted. The method in brief:
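Using luciferase-reporting pseudoviruses carrying Wuhan-Hu-1 spike, the screen tracks entry into stably ACE2-expressing cells over 48 hr. Activity is expressed relative to spike particles versus particles lacking any fusion protein.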
For the molecule `Cc1[nH]nc2ncc(C(=O)N3CCC[C@H]3c3ccc(Cl)cc3)cc12`, the activity change, negative = inhibition was -17.3%.
On the same count and under the same terms, under `O=C(Nc1ccccc1)Nc1ccc(-c2ccc(C(=O)[C@@H]3CCC[C@H]3C(=O)O)cc2)cc1` stands -45.3%.
With `CCn1c(=O)c2c(nc(/C=C/c3ccc(OC)c(OC)c3)n2C)n(CC)c1=O`, the outcome was inactive.
As for `CCOc1ccc(-n2c([C@@H](C)N(Cc3cccnc3)C(=O)Cc3ccc(F)c(C(F)(F)F)c3)nc3ncccc3c2=O)cc1`, the activity change, negative = inhibition is -17.6%.
The same measure, in the same setting: the same measure for `O=C(NNc1ccccc1)c1ccncc1`: -19.4%; for `C[C@@H]1CC(=O)Nc2cccc(-c3cnn(C(C)(C)C)c3)c2N1`: -17.2%; for `O=C(Nc1ccc2c(c1)CCN(Cc1ncn[nH]1)C2)c1ccccc1-c1ccc(C(F)(F)F)cc1`: -32.8%.
With `N#Cc1ccc(Cn2cncc2CN2CCN(c3cccc(Cl)c3)C(=O)C2)cc1`, the molecule was called inactive.
In the case of `CCN1CCN(Cc2ccc(NC(=O)c3ccc(C)c(NC(=O)c4cncc(-c5cccs5)c4)c3)cc2C(F)(F)F)CC1`, the Potency is 3.16 µM (active).
Still for that read-out and setting: the same measure for `CC1(C)OC2=C(C(=O)c3ccccc3C2=O)[C@H](NCc2ccccc2)[C@@H]1O`: 3.16 µM (active).
Take `CC(=NNC(=O)c1cccc(S(=O)(=O)N2CCOCC2)c1)c1cc(Cl)ccc1O`: the activity change, negative = inhibition is -7.45%.
As for `CCNC(=O)Nc1ncc(-c2cc(-c3c(C)cc(OC)cc3C)nc(-c3cnccn3)n2)s1`, the activity change, negative = inhibition was -1.07%.
Same read-out and setting: the same measure for `CCOC(=O)c1ccnc(CNCC(=O)N(CC)CCN(C)C)c1`: -19.4%.
On the same count and under the same terms, the same measure for `COc1ccccc1C(=O)Nc1cc2c(cc1N1CCCC1)n(C)c(=O)n2C`: -27%.
`CCN1CCN(Cc2ccc(NC(=O)c3ccc(C)c(/C=C/c4cnc5[nH]ccc5c4OC)c3)cc2C(F)(F)F)CC1`: the Potency was 10 µM (active).
As for `CCO[C@@H]1OC(=O)C[C@@H]1NC(=O)[C@@H]1CCCN2C(=O)CC[C@H](NC(=O)c3nccc4ccccc34)C(=O)N12`, the activity change, negative = inhibition was -4.46%.
For the molecule `CC(C)S(=O)(=O)c1ccc2nccc(Nc3ccc4scnc4c3)c2c1`, the activity change, negative = inhibition was -14.4%.
For the molecule `CC(=O)N[C@H]1CSSC[C@@H](C(N)=O)NC(=O)[C@H](C(C)C)NC(=O)[C@H](C)NC(=O)[C@H](Cc2cnc[nH]2)NC1=O`, the outcome was inactive.
Turning to `CN(C)C1CCN(C(=O)c2ccc(NC(=O)Nc3ccc(-c4nc(N5CCOCC5)nc(N5CCOCC5)n4)cc3)cc2)CC1`, the Potency was 1.58 µM (active).
For the molecule `C=CC(=O)N1C[C@H](Nc2ncnc3[nH]ccc23)CC[C@@H]1C`, the result was inactive.
Turning to `COc1cccc2c1c(O)c(C(=O)N(C)c1ccc(C(F)(F)F)cc1)c(=O)n2C`, the activity change, negative = inhibition is -9.47%.
Same read-out and setting: the same measure for `O=c1cc(N2CCOCC2)oc2c(-c3ccc4c(c3)OCCO4)csc12`: -5.73%.
On the same count and under the same terms, the same measure for `CCCNC(=O)c1cn2ncnc(Nc3cc(C(=O)NC4CC4)ccc3C)c2c1C`: -27.9%.
Consider `CCn1c(N)c(C(=O)NC)c(=O)c2ccc(C#CC(C)(O)COC)nc21` (centres undefined), for which the activity change, negative = inhibition was found to be 2.21%.
The same measure, in the same setting: under `CC[C@@H](Oc1cccc(CN(CCCOc2ccc(OC)cc2)c2nc3ccccc3o2)c1)C(=O)O` stands -15.3%.
`CC(=O)Nc1ccc(C(=O)NC(C)(C)C)cc1`: the molecule was called inactive.
Same read-out and setting: the same measure for `O=C(O)CNC(=O)c1ncc(-c2cccc(Cl)c2)cc1O`: “inactive”.
For `C[C@H]1O[C@H](O[C@H]2[C@H](O)[C@@H](O)[C@@H](O[C@H]3[C@H](O)[C@@H](O)C(O)O[C@@H]3CO)O[C@@H]2CO)[C@H](O)[C@@H](O)[C@@H]1N[C@H]1C=C(CO)[C@@H](O)[C@H](O)[C@H]1O` (some centres undefined), the activity change, negative = inhibition was -16.5%.
The same measure, in the same setting: the same measure for `CC1=C2[N-][C@H]([C@H](CC(N)=O)[C@@]2(C)CCC(=O)NC[C@@H](C)OP(=O)([O-])O[C@H]2[C@@H](O)[C@@H](n3cnc4cc(C)c(C)cc43)O[C@@H]2CO)[C@]2(C)N=C(C(C)=C3N=C(C=C4N=C1[C@@H](CCC(N)=O)C4(C)C)[C@@H](CCC(N)=O)[C@]3(C)CC(N)=O)[C@@H](CCC(N)=O)[C@]2(C)CC(N)=O.O.[Co+2]`: -20.3%.
With `CCS(=O)(=O)c1ccc2oc(-c3ccc4ccccc4c3)nc2c1`, the molecule was classed as inactive.
Regarding `O=C1CC[C@H](N2Cc3c(OCc4ccc(CN5CCOCC5)cc4)cccc3C2=O)C(=O)N1`, the activity change, negative = inhibition is -23.3%.
For the molecule `CCc1c(C(=O)NNC(=O)[C@@H](O)c2cc(F)cc(F)c2)ccc(O)c1C`, the activity change, negative = inhibition was -19.8%.
As for `C[C@]12CC[C@H](O)CC1=CC[C@@H]1[C@@H]2CC[C@]2(C)C(c3cccnc3)=CC[C@@H]12`, the “outcome” value was “inactive [at 27.1 µM]”.
In the case of `CC(/C=C/[C@@H]1C[C@]1(C)c1ccc2c(c1)C(C)(C)CCC2(C)C)=C\C(=O)O`, the activity change, negative = inhibition is -10.9%.
In the case of `Cc1nc(-c2cccnc2)sc1C(=O)Nc1ccccc1-c1cn2c(CN3CCOCC3)csc2n1`, the outcome was inactive.
Take `O=C(O)CC1CCC(c2ccc(-c3ccc(Nc4ccc(C(F)(F)F)nc4)cn3)cc2)CC1` (centres undefined): the activity change, negative = inhibition is -24.6%.
For the molecule `Nc1ncnc2c1c(COc1cccc(Cl)c1)nn2C1CCOCC1`, the outcome was inactive.
Consider `Cc1[nH]nc(C(F)(F)F)c1Cc1sc2c(c1C(=O)N1C[C@](C)(O)CO1)c(=O)n(C)c(=O)n2C(C)C`, for which the activity change, negative = inhibition was -25.9%.
As for `N=C(N)c1ccc2nc(-c3cc(CC(=O)N[C@@H](CC(=O)O)C(=O)O)cc(-c4cc(S(N)(=O)=O)ccc4O)c3O)[nH]c2c1`, the molecule was called inactive.
